RORg inh – qHTS for inhibitors of ROR gamma transcriptional activity | Nuclear receptor ROR-gamma (Mus musculus), P51450 | Drosophila S2 Gal4-RORgamma UAS-luciferase reporter, 20 h | Potency, µM (series often up to 53.6 µM), for the others: top-dose activity change, negative = inhibition, usual class: inhibitors | 5.4% of 310,000 active | AID 2551, 2010; further: on the % scale 0 is the no-effect control and ±100 the full control effect; nearly all actives have a fitted effect of over 60% in size
Target sequence (P51450 whole entry, looked up, the tested form may be a part): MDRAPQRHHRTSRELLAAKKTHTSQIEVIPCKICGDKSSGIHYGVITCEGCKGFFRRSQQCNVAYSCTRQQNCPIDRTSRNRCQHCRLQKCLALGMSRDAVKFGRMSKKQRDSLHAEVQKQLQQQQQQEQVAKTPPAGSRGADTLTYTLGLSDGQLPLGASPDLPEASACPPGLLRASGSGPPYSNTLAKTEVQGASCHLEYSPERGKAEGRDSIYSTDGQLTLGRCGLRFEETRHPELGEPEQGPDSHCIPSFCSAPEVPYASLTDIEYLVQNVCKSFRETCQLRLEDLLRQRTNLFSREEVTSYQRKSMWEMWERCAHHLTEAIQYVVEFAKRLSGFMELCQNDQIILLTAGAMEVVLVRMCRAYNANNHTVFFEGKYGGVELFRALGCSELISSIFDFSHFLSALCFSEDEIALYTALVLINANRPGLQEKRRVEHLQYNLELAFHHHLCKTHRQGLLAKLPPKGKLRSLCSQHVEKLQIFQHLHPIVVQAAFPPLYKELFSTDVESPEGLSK
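ROR gamma transcriptional activity was tracked as Gal4-UAS luciferase output in stably transfected Drosophila Schneider cells, with compound added 1 hr before 700 uM copper sulfate induction and a 20 hr ambient-temperature incubation.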
SW480 rerep – A quantitative high throughput screen for small molecules that induce DNA re-replication in SW480 colon adenocarcinoma cells | SW480 DNA re-replication, Hoechst DNA content imaging, 48 h | 1.8% of 340,000 active | Potency, µM (highest dose often 46.1 µM), inactives show at the top dose re-replication activation, most hits filed as activators | AID 624297, 2012; further: % of control where 0% means no effect; nearly all actives have a fitted effect of over 55% in size
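250 cells/well; 23 nL cpd via pin tool; 48 hr, 37 C, 5% CO2; Hoechst 40 min; imager read of total nuclear intensity, ex 405/em 500-530 nm.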
KB-V1 cytotox – qHTS assay for MDR1-selective chemotherapeutics: Primary screen using the drug-selected MDR subline cells KB-V1. Potency, µM (highest dose often 46.1 µM), usual class: cytotoxic. 3.4% of 400,000 active. KB-V1 MDR cells viability, CellTiter-Glo, 72 h; further: on the % scale 0 is the no-effect control and ±100 the full control effect; nearly all actives have a fitted effect of over 60% in size
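Potencies derive from concentration-effect curves fitted to normalized luminescence (CellTiter-Glo) of KB-V1 cells treated for 72 h at 37 degrees C in phenol-red-free DMEM containing 10% FBS.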
VP16 counter – VP16 counterscreen qHTS for inhibitors of ROR gamma transcriptional activity. Drosophila S2 Gal4-VP16 UAS-luciferase, luminescence, 20 h. 3.5% of 310,000 active. AID 2546, 2010. Potency, µM (highest dose often 53.6 µM), inactives show at the top dose activity, negative = inhibition, hits mostly inhibitors;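 further: Gal4-VP16 expression switched on by copper sulfate through the metallothionein promoter; on the % scale 0 is the no-effect control and ±100 the full control effect; nearly all actives have a fitted effect of over 50% in size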
KB-3-1 tox – qHTS assay for MDR1-selective chemotherapeutics: Primary screen using the parental adenocarcinoma cell KB-3-1 | Potency, µM (doses to about 46.1 µM), most hits filed as cytotoxic | 1.4% of 400,000 active | KB-3-1 viability, CellTiter-Glo ATP luminescence, 72 h | AID 1347075, 2019; further: on the % scale 0 is the no-effect control and ±100 the full control effect; nearly all actives have a fitted effect of over 60% in size
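Multi-concentration cytotoxicity screen in KB-3-1 cells grown in DMEM lacking phenol red with 10% FBS. After 72 h at 37 °C with compound, ATP-dependent luminescence was recorded.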
MCF10A rereplic – A quantitative high throughput screen for small molecules that induce DNA re-replication in MCF 10a normal breast cells | 2.9% of 350,000 active | Potency, µM (titrated, usually from 46.1 µM), for the others: top-dose activity, positive = re-replication, most hits filed as activators | MCF 10A DNA re-replication, Hoechst nuclear intensity, 48 h; further: % of control where 0% means no effect; nearly all actives have a fitted effect of over 50% in size
The depositor's hits bear a star; i = inactive; ? = inconclusive; / = no result shown; [ ] = dose if it differs, or a comment. Only some compounds are listed: those with a hit (about 10% of all), similar ones and a draw of the others. The call rests on the fitted dose curve; in most records, active means well fitted curve in the direction sought with a large enough effect; inconclusive means small, poorly fitted or top-dose-only effect, or another doubt; inactive means no such curve, though single readings can be large; an effect the other way counts as inactive or inconclusive. Potency means the concentration at half of the fitted maximal effect.

SMILES | RORg inh | SW480 rerep | KB-V1 cytotox | VP16 counter | KB-3-1 tox | MCF10A rereplic
Cc1cccc(NC(=O)CSc2nccn2Cc2ccco2)c1C | ? | -3% | ? | 7% | i | 6%
CCC(=O)Nc1cc2c(C)cc(=O)oc2cc1C | -4% | -1%[9.22 µM] | i | -8% | i | -1%
CCC(=O)N1CCN(c2ccc(NC(=O)c3ccc(N4CCOCC4)c([N+](=O)[O-])c3)cc2)CC1 | 1% | -2% | i | 4% | i | -6%
Cc1ccc2nc(-c3ccc4c(c3)OCCO4)cn2c1 | 0.4µM* | 2.6µM* | ? | 1.1µM* | 3.7µM* | 5.8µM*
CC(/C=N/n1c(-c2cccnc2)n[nH]c1=S)=C\c1ccccc1 | ? | -10% | 16µM* | ? | i | 12%
CCC(C)C(NC(=O)C(Cc1ccc(O)cc1)NC(=O)OCc1ccccc1)C(=O)OC (centres undefined) | / | / | i | / | i | /
CC(=O)NC(=S)Nc1ccccc1F | ? | -28% | i | ? | i | 4%
C/C(=N/NC(=O)c1ccncc1)c1cc2ccc(O)cc2oc1=O | 12%[10 µM] | 61% | i | -4% | i | ?
COc1ccc(/C=C/C(=O)c2cc(F)ccc2OC(=O)c2ccccc2C)cc1OC | ? | 1.2µM* | i | ? | ? | 1.2µM*
CCCOC(=O)C1=C(C)NC2=C(C(=O)CCC2)C1c1cccs1 (centres undefined) | 19% | 0% | 23µM* | 2% | i | 1%
Cc1ccc(-c2cn3c(n2)sc2cc(C(=O)NC(C)C45CC6CC(CC(C6)C4)C5)ccc23)cc1 (centres undefined) | / | / | i | / | i | /
O=C(CN1c2ccccc2Sc2ccccc21)NNC(=O)Nc1ccc(Cl)cc1 | 18% | ? | i | -21% | i | ?
COc1ccc(N(CC(=O)N2CCN(c3ccc(F)cc3)CC2)S(=O)(=O)c2c(C)noc2C)cc1 | -3% | -6% | i | 0% | i | 3%
CCCCC(CC)COS(=O)(=O)O (centres undefined) | 5% | 1% | / | -2% | / | 0%
Cc1nc(-c2ccc(NC(=O)c3ccco3)cc2)cs1 | 3.5µM* | -3% | i | 4.5µM* | ? | -5%
CCOC(=O)c1[nH]c(C)c(CCC(=O)Nc2ccccc2C(=O)OC)c1C | / | / | ? | / | i | /
COc1cc2c(cc1NC(=O)COC(=O)CNS(=O)(=O)c1ccc(C)cc1)oc1ccccc12 | 11µM* | -6% | i | 4µM* | i | 0%
COc1ccc(C)c2sc(NC(=O)c3cccc(N4C(=O)CCC4=O)c3)nc12 | 46% | -17% | i | -1% | i | -43%
Cc1nc(-c2ccc(Cl)cc2)sc1CCNC(=O)C(=O)Nc1ccc2c(c1)OCO2 | / | / | i | / | i | /
CCn1ncc(Br)c1C(=O)Nc1ccc2c(c1)OCCO2 | 17% | -8% | 21µM* | 9% | ? | -1%
Clc1ccc(CO/N=C/c2c(-c3ccccc3)nc3n2CCS3)c(Cl)c1 | -5% | 5% | 15µM* | -10% | i | ?
CCn1cc(C(=O)NCCc2ccc(OC)c(OC)c2)c(=O)c2cc(S(=O)(=O)N3CCc4ccccc4C3)ccc21 | / | / | i | / | i | /
CC1C(c2ccccc2)N(C)C(c2ccccc2)C(C)C1(O)C#Cc1ccccc1 (centres undefined) | 16µM* | 4% | ? | ? | ? | 23µM*
O=C(/C=C/c1ccccc1)Oc1cccc2cccnc12 | 0.71µM* | ? | i | 4.5µM* | i | ?
CC(SC(C)C(=O)NN=Cc1c[nH]c2ccccc12)C(=O)NN=Cc1c[nH]c2ccccc12 (centres undefined) | / | 0% | i | / | i | 6%
SMILES | RORg inh | SW480 rerep | KB-V1 cytotox | VP16 counter | KB-3-1 tox | MCF10A rereplic
CCNC(=S)NNc1ccccc1 | 0.71µM* | -36% | i | 4µM* | i | 8%
Cc1ccc(-n2c(C3CC3c3ccc(Cl)cc3)n[nH]c2=S)cc1 (centres undefined) | 2.8µM* | ? | 21µM* | 5.6µM* | i | ?
Nc1nnn(-c2ccccc2)c1-c1ccccc1 | / | 15µM* | i | / | i | -1%
CCCCC/C=C\C/C=C\C/C=C\C=C\C(O)CCCC(=O)O (centres undefined) | 11% | / | / | -1% | / | /
Cc1nn(C)c(C)c1C(C)NC(=O)c1cc(COc2ccc(F)c(F)c2)on1 (centres undefined) | ? | -1% | i | -1% | i | 9%
CCOC1=C2[C@H](c3ccc(CC)cc3)N(S(=O)(=O)c3ccc(C)cc3)C[C@H]2C(C#N)(C#N)C(C#N)(C#N)C1 | / | / | i | / | i | /
Cc1ccc(C(=O)N/C(=C/c2ccc(-c3cc(C(F)(F)F)ccc3Cl)o2)C(=O)NCc2cccnc2)cc1 | 64% | 1% | 9.2µM* | -4% | ? | 8%
COc1cc(NC(=S)Nc2ccc(S(=O)(=O)N3CCOCC3)cc2)cc(OC)c1OC | 3% | 0% | i | -5% | i | 1%
CCN(CC)c1ccc2c(C)c(CN3CCOCC3)c(=O)oc2c1 | 24% | 21µM* | i | 4% | i | 5.8µM*
CCOc1ccc2ccccc2c1/C=N/NC(=O)c1cc(C)[nH]n1 | -31% | -31% | ? | 2% | i | -6%
COc1cc(OC)c2c(-c3cccc(-c4ccc(C(C)=O)cc4)c3)cc(=O)oc2c1 | -11% | 4.1µM* | i | -26% | i | 0.65µM*
C=C1CCN(C(Cc2ccccc2)C(=O)NC2CCN(Cc3ccccc3)CC2)S(=O)(=O)c2ccccc21 (centres undefined) | 27% | / | / | 3% | / | /
S=C(NC1CCCCC1)N1CCc2ccccc2C1 | -97% | 6% | 15µM* | ? | ? | -61%
Cc1ccc(N=C2NC(=O)CS2)cc1C | -7% | -8% | 9.2µM* | 2% | ? | 20%
O=C(c1cnn2c1NC(c1ccco1)CC2C(F)(F)F)N1CCN(c2cccc(Cl)c2)CC1 (centres undefined) | ? | ? | ? | -14%[0.365 µM] | ? | 7.3µM*
CCOC(=O)C[n+]1cccc(Br)c1 | / | / | i | / | i | /
CC(=O)Oc1ccc(N(C(C)=O)S(=O)(=O)c2cccs2)c2ccccc12 | 20µM* | ? | ? | ? | i | ?
O=C(NC1CCN(C(=O)N2c3ccccc3Sc3ccccc32)CC1)c1ccccc1F | ? | 16% | ? | 3.5µM* | i | 28%
Cc1ncoc1C(=O)Nc1ccc(Oc2ccccc2)cc1 | -5% | -12% | 18µM* | ? | i | 3%
O=C(NCc1ccccc1)Nc1cccn(Cc2ccccc2F)c1=O | 23% | 10% | 10µM* | -15% | i | 7%
CCCN1CCc2c(sc(NC(=O)c3ccc(S(=O)(=O)N(C)c4ccccc4)cc3)c2C(N)=O)C1 | -19% | ? | i | -28% | i | 6.5µM*
Cc1nn(C(=O)c2ccc(Cl)cc2)c(C)c1S(=O)(=O)N1CCOCC1 | / | / | i | / | i | /
